{
  "source": "PubChem BioAssay (NCI)",
  "note": "Where “and” joins values, the source holds several entries; their conditions need not be identical. Equal entries are not always repeated. The panel holds about 83,000 compounds, 20% with a hit somewhere; the sample as a whole holds those more often.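 48-hour exposure, single concentration, 96-well plates; percent growth endpoint where 0 means no net growth. Active: below 10.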 Calls of active or inactive are those of the source.",
  "data": [
    {"test_system": "MDA-MB-468 breast", "assay": "NCI-60 one-dose screen, 48 h (100 = growth as untreated, 0 = no growth, -100 = all killed)", "details": "10 µM unless noted", "values": [
      {"smiles": "CCCCNCCCCCNc1cc(OC)cc2cccnc12", "growth": "68.8% (inactive)"},
      {"smiles": "O=C(c1ccc(Br)cc1)C(Br)C(c1ccc(Cl)cc1)C(c1ccccc1)[N+](=O)[O-]", "note": "(centres undefined)", "growth": "80.7% (inactive)"},
      {"smiles": "O=C(CN1CCOCC1)Nc1ccc2ncnc(Nc3ccc(Oc4cccc(C(F)(F)F)c4)c(Cl)c3)c2c1", "growth": "-7.54% (active)"},
      {"smiles": "CN1CCN(c2ccc(NC(=O)c3cncnc3Nc3ccc(OCc4ccccn4)c(Cl)c3)cc2)CC1", "growth": "38.1% (inactive)"},
      {"smiles": "COC(=O)[C@H](CC(C)C)NC(=O)NC(=O)NC(=O)CI", "growth": "75.9% (inactive)"},
      {"smiles": "Oc1c(C(Nc2ccccn2)c2cccc(Oc3ccccc3)c2)ccc2cccnc12", "note": "(centres undefined)", "growth": "-79.2% (active)"},
      {"smiles": "COc1cc(C(=O)c2cc3c(cc2C)OCO3)cc(OC)c1OC", "growth": "27.6% (inactive)"},
      {"smiles": "C=C(C)[C@@H]1CC[C@]2(C(=O)NCC#CCN3CCN(C)CC3)CC[C@]3(C)[C@H](CC[C@@H]4[C@@](C)(CCC#N)[C@H](C(=C)C)CC[C@]43C)[C@@H]12", "growth": "18.7% (inactive)"},
      {"smiles": "Nc1nc(Nc2cc(Cl)cc(Cl)c2)nn1S(=O)(=O)c1ccc2ccccc2c1", "growth": "66.3% (inactive)"},
      {"smiles": "Cc1ccc(NCCNCC(C)(C)O)c2c(=O)c3ccc(Cl)cc3sc12", "growth": "-28.9% (active)"},
      {"smiles": "CC(=O)Nc1ccc(OC(C)=O)cc1", "growth": "5.17% (active) and 92.5% (inactive)"},
      {"smiles": "CC[C@@H]1NC(=O)[C@@H]2CCCCN2C(=O)[C@@H]2CCCN2C(=O)[C@@H](NC(=O)[C@H](Cc2cc(F)cc(F)c2)NC(=O)Nc2ccc(C3CC3)cc2F)[C@H](C)OC(=O)[C@@H]2C[C@@H](C)CN2C1=O", "growth": "-33.6% (active)"},
      {"smiles": "CN1CCN(C(=O)[C@]2(C)CC[C@]3(C)CC[C@]4(C)C(=CC(=O)[C@@H]5[C@@]6(C)CCC(=O)NC(C)(C)[C@@H]6CC[C@]54C)[C@@H]3C2)CC1", "growth": "101% (inactive)"},
      {"smiles": "CNC(=O)c1c(C)oc2cc(Oc3ncnc4cc(OC)c(OC)cc34)ccc12", "growth": "106% (inactive)"},
      {"smiles": "Cc1ccc(N)cc1CN1C(=O)c2ccccc2C1=O", "growth": "107% (inactive)"},
      {"smiles": "CCN(CC)CC(=O)Nc1cccc(C(=O)OC(C)C)c1", "growth": "115% (inactive)"},
      {"smiles": "C[C@@H]1CC[C@@H]2[C@@H]1[C@H](OC(=O)/C=C/c1ccccc1)[C@]1(C3CCCCC3)C[C@@H](NC(=O)CO)[C@@]2(C)O1", "growth": "115% (inactive)"},
      {"smiles": "O=C(c1ccccc1)C1OC1C(=O)c1ccccc1", "note": "(centres undefined)", "growth": "0.0075% (active)"},
      {"smiles": "COc1cc(C2C(C#N)=C(N)OC3=C2C(=O)c2ccccc2C3=O)cc(OC)c1O", "note": "(centres undefined)", "growth": "106% (inactive)"},
      {"smiles": "C=C1C(=O)O[C@H]2[C@H]1CC/C(COC(=O)/C=C/C(=O)OC/C1=C/CC[C@@]3(C)O[C@H]3[C@H]3OC(=O)C(=C)[C@@H]3CC1)=C\\CC[C@@]1(C)O[C@@H]21", "growth": "-5.97% (active)"},
      {"smiles": "CC(=O)N1N=C(c2ccc3c(c2)OCO3)CC1c1c(C)nn(-c2ccccc2)c1N(C)Cc1ccccc1", "note": "(centres undefined)", "growth": "61.5% (inactive)"},
      {"smiles": "N#Cc1c(NC(=O)c2ccccc2I)sc2c1CCCC2", "growth": "50% (inactive)"},
      {"smiles": "O=C1/C(=C/C=C/c2ccco2)SC(=S)N1Cc1ccccc1", "growth": "58.5% (inactive)"},
      {"smiles": "O=S(=O)(NCCNc1nccc(-c2c(-c3cccc(F)c3)nc3occn23)n1)c1ccc(Br)cc1", "growth": "67.7% (inactive)"},
      {"smiles": "COc1cc(-c2nccc3[nH]c(-c4cccc5[nH]ccc45)nc23)cc(OC)c1OC", "growth": "-26.1% (active)"},
      {"smiles": "O=C(NNc1nc2cc(F)c(F)cc2n2cccc12)c1ncccn1", "growth": "3.66% (active)"},
      {"smiles": "c1ccc(-c2nc([P+](c3ccccc3)(c3ccccc3)c3ccccc3)c(N3CCOCC3)o2)cc1", "growth": "-22.5% (active)"},
      {"smiles": "NC(=N\\N=C/c1ccccc1[N+](=O)[O-])/C(N)=N\\N=C/c1ccccc1[N+](=O)[O-]", "growth": "101% (inactive)"},
      {"smiles": "COc1ccc(Cn2nc3c(c2-c2cc(OC)c(OC)c(OC)c2)-c2oncc2CC3)cc1", "growth": "27.8% (inactive)"},
      {"smiles": "Cc1ccc(CC#N)cc1C", "growth": "104% (inactive)"},
      {"smiles": "O=C(N/N=C/c1cc(Cl)ccc1O)C(=O)N/N=C/c1cc(Cl)ccc1O", "growth": "61.3% (inactive)"},
      {"smiles": "C=C(C)[C@@H]1CC[C@]2(C(=O)O)CC[C@]3(C)[C@H](CC[C@@H]4[C@@]5(C)C/C(=C/c6cccc(I)c6)C(=O)C(C)(C)[C@@H]5CC[C@]43C)[C@@H]12", "growth": "25.6% (inactive)"},
      {"smiles": "Cc1ccc(-c2nc(-c3cn(C)c4ncccc34)cs2)cc1", "growth": "-50.2% [100 µM] (active)"},
      {"smiles": "NC1=NC(=O)C(c2ccccc2)(c2ccccc2)S1", "growth": "111% (inactive)"}
    ]}
  ]
}
